Inconclusive results are not listed. Activity calls are given as the source filed them. Calls follow the shape of the dose curve; as a rule, active = well fitted cell-killing curve with a large enough effect; inconclusive = small, poorly fitted or top-dose-only effect, or effect the other way; inactive = no such curve, though single readings can be large or run the other way.

Assay [1] is described as follows: Viability qHTS for spleen associated tyrosine kinase inhibitor (SYKi) naive MV4-11 cells (AID 1963823). Also: nearly all actives have a fitted effect of over 40% in size. In short, it runs like this: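 Viability of MV4-11 AML cells lacking prior SYK inhibitor exposure is scored by CellTiter-Glo luminescence following 72 hr compound incubation at 37 C, 5% CO2, seeded at 500 cells per well.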
Background: In qHTS, concentration-response curves come from the screen itself.

Assay [2] is described as follows: Viability qHTS for spleen associated tyrosine kinase inhibitor (SYKi) drug resistant MV4-11 cells (AID 1963824). Also: nearly all actives have a fitted effect of over 35% in size. An outline of the steps:
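SYK inhibitor-resistant MV4-11 AML cells, 500 per well, added to predispensed compounds and incubated 72 hr at 37 C, 5% CO2. Viability measured by CellTiter-Glo luminescence after 10 min at room temperature.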
Potency is read from the fitted curve at half-maximal effect.

For `O=C1Nc2ccc(O)cc2O[C@H]1O[C@@H]1O[C@H](CO)[C@@H](O)[C@H](O)[C@H]1O`, the Potency result in assay [1] and in assay [2] was “inactive” in each case.
On to `CC(O)/C=C/C1C(C)C(O[C@@H]2O[C@H](CO)[C@@H](O)[C@H](O)[C@H]2O)C(O)CC1(C)C` (some centres not stated), for which the Potency entry in assay [1] and in assay [2] was “inactive” throughout.
On to `Cc1cc(C(=O)N2Cc3cnn(C)c3Nc3ccccc32)ccc1CNC(=O)N1CCC[C@H]1C(=S)N1CCCN(C)CC1`, for which the Potency result in assay [1] and in assay [2] was “inactive” in each case.
For `Cc1ncc(CCCN(C)C)cc1Nc1ncc2c(n1)-c1ccc(C(F)(F)F)cc1NC(=S)C2`, the Potency in assay [1] was 51.7 nM (active); in assay [2], 20.6 nM (active).
As to `CC1=C(C)C(=O)OC(C(C)C2CCC3C4C5OC5C5(O)CC(OC6OC(CO)C(OC7OC(C)C(O)C(O)C7O)C(O)C6O)CC(O)C5(C)C4CCC23C)C1` (configuration not stated), the Potency result in assay [1] and in assay [2] was “inactive” in each case.
Regarding `CC(O)(CC(=O)O)CC(=O)OCc1ccc(O[C@@H]2O[C@H](CO)[C@@H](O)[C@H](O)[C@H]2O)cc1` (some centres not stated), the Potency result in assay [1] and in assay [2] was “inactive” each time.
Take `CC(=O)N[C@H](Cc1ccc(O)cc1)C(=O)N[C@H](CCCN=C(N)N)C(=O)N[C@H](Cc1ccccc1)C(N)=O`: the Potency entry in assay [1] and in assay [2] was “inactive” throughout.
For `CCCCNc1ncc(C(=O)NCc2ccc(-n3ccnc3)cc2)c(NC2CCC(O)CC2)n1` (configuration not stated), the values for the Potency in assay [1] and in assay [2] were 92 nM (active) and 259 nM (active), respectively.
As to `CNC(=S)NS(=O)(=O)c1cc(CCNC(=O)c2cc(Cl)ccc2OC)ccc1OC`, the Potency result in assay [1] and in assay [2] was “inactive” throughout.
Take `C[C@@H]1O[C@@H](OC(=O)Cc2ccccc2)[C@H](O)[C@H](O)[C@H]1O`: the Potency result in assay [1] and in assay [2] was “inactive” in each case.
For the compound `O=C(O)CC(=O)OC[C@H]1O[C@@H](Oc2ccc3c(c2)OC[C@H]2c4cc5c(cc4O[C@@H]32)OCO5)[C@H](O)[C@@H](O)[C@@H]1O`, the Potency result in assay [1] and in assay [2] was “inactive” throughout.

For the origin of these results see PubChem BioAssay (NCATS).
